The record followed here is PubChem BioAssay.

Calls of active or inactive are those of the source.

The subject of the experiment is XIP peptide (Xip251-270) binding. In words: XIP fragment 251-270 binding compounds – biochemical, small-molecule microarray, fluorescence 635/667 nm, 0.1 µg/mL protein, primary screen (AID 1182). The following applies: fluorescent protein binding, 635 nm, higher = more signal, called active from +8 up or from −8 down.
On to `COC(=O)[C@@]1(Cc2ccc(F)cc2)[C@H]2c3cc(C(=O)N(C)C)n(Cc4ccc(O)c(OC)c4)c3C[C@H]2CN1C(=O)c1ccccc1`, for which the composite z-score was 0.0137 (inactive).
Turning to `CO[C@H]1O[C@H](CO)[C@@H](OC(=O)Nc2cccc(F)c2)[C@H](OC(=O)Nc2ccccc2-c2ccccc2)[C@H]1OC(=O)Nc1ccccc1-c1ccccc1`, the composite z-score was 0.184 (inactive).
The same measure for `C=C(CCCC)/C(=C/C[C@H](OC(C)=O)c1ccc(OCCO)cc1)c1cc(C(=O)OC)ccc1OC`: -0.124 (inactive); for `COCCCNC(=O)[C@@]1(Sc2ccc(C)cc2)CC(=O)N(Cc2ccccc2Cl)[C@@H]1c1ccc(CO)cc1I`: -0.517 (inactive).
The same measure for `COc1cccc(/C=C(\C#N)C(=O)Nc2c(C)n(C)n(-c3ccccc3)c2=O)c1`: 0.0887 (inactive).
The value for `CS(=O)(=O)CCOC(=O)C1=CC(CCCO)=CC(C2CC2)N(Cc2cccc(OC(F)(F)F)c2)C=C1C(=O)OCCS(C)(=O)=O` (stereo not given) was 0.892 (inactive); that for `COc1ccc(C#Cc2ccc3c(c2)[C@]2(C(=O)N3)[C@H](C(=O)Nc3nc4ccccc4s3)[C@H]3C(=O)O[C@H](c4ccccc4)[C@H](c4ccccc4)N3[C@@H]2c2ccccc2OCCO)cc1` was 0.416 (inactive); that for `C=C[C@@H](C)[C@@H](OC(=O)Nc1ccc(SC)cc1)c1ccc(OCCO)cc1` was -0.0412 (inactive).
For the compound `CC(=O)N1CC(C(O)C2C=CC3C(=O)NC(=O)C3N2Nc2ccc(Cl)cc2Cl)c2ccccc21` (stereo not given), the composite z-score was 0.111 (inactive).
The same measure for `CC(C)C[C@@H]1NC(=O)[C@H]2C[C@@H](C(=O)NCCCCCN)[C@@H](c3cccc(OCCO)c3)N2C1=O`: 1.35 (inactive); for `C=C(/C(=C/C[C@@H](OC(C)=O)c1ccc(CO)o1)c1cc(C(=O)OC)ccc1OC)C(C)C`: 0.698 (inactive); for `O=C1OCC=C[C@H]2OC34C=CCN(c5ccc6ccccc6c5)C(=O)[C@H]3N(CCCCCO)C(=O)[C@@H]4[C@@H]12` (stereo not given in full): 0.407 (inactive).
The same measure for `COC(=O)[C@@]1(Cc2ccccc2)[C@H]2c3cc(C(=O)N4CCCC4)n(CCSCCO)c3C[C@H]2CN1C(=O)c1ccccc1`: 0.343 (inactive); for `NC(=O)[C@@H]1[C@H]2C(=O)O[C@H](c3ccccc3)[C@H](c3ccccc3)N2[C@H](c2ccc(OCCO)cc2)[C@@]12C(=O)Nc1ccc(C#CCCO)cc12`: 0.198 (inactive); for `[N-]=[N+]=Nc1ccccc1C[C@]1(C(=O)NCc2ccccc2)COC(c2ccc(OCCCO)cc2)=N1`: 0.261 (inactive).
`CN1C(=O)[C@@]2(Cc3ccccc3)N=C(c3ccc(OCCCO)cc3)O[C@H]2c2ccccc21`: the composite z-score is 1.11 (inactive).
The value for `CCOC(=O)C[C@H]1[C@H](OC(=O)c2ccccc2-c2ccccc2)[C@@H](NC(=O)c2ccc3ccccc3n2)c2cc(OCCCO)ccc2N1C(=O)c1ccccc1` was 0.428 (inactive); that for `Nc1cc(Br)ccc1C(=O)O` was 0.513 (inactive).
The value for `C=C(COC)C(=O)CC[C@@H](OC(=O)c1cccnc1)c1ccccc1OCCO` was -0.288 (inactive).
`CCOC(=O)C1=C[C@@H](c2ccccc2)N(S(=O)(=O)c2ccc(C)cc2)[C@H]1c1ccccc1`: the composite z-score was 0.598 (inactive).
As to `CC(C)c1ccc(NN2C(C(O)Cc3ccccc3)C=CC3C(=O)N(c4ccccc4)C(=O)C32)cc1` (stereo not given), the composite z-score is -0.0839 (inactive).
The same measure for `C=CCC(OC(C)=O)[C@@H]1[C@@H](N(Cc2ccc(-c3cccc(C(F)(F)F)c3)o2)C(=O)Cc2ccc(OC)cc2)c2cc(OCCCO)ccc2N1C(=O)Cc1ccc2ccccc2c1` (stereo not given in full): 0.0389 (inactive).
On to `COCCOC(=O)N1C(=O)[C@@]2(c3cc(C#CCNC(N)=O)ccc31)[C@H](c1ccc(O)cc1)N1[C@H](c3ccccc3)[C@H](c3ccccc3)OC(=O)[C@H]1[C@@H]2C(N)=O`, for which the composite z-score was -0.256 (inactive).
The value for `C=CC1c2cc(O)c(OC)cc2CCN1Cc1ccc([N+](=O)[O-])o1` (stereo not given) was 0.835 (inactive); that for `CC(=O)n1cc(C(O)C2C=CC3C(=O)N(c4ccccc4)C(=O)C3N2Nc2ccc(C(C)C)cc2)c2ccccc21` (stereo not given) was 0.18 (inactive); that for `CO[C@H]1O[C@H](CO)[C@@H](OC(=O)c2ccc(Br)cc2)[C@@H]2OC(=O)[C@H](Cc3ccccc3)C/C=C/C[C@@H](Cc3ccccc3)C(=O)O[C@@H]12` was -0.161 (inactive).
The same measure for `CN(C)CCCC[C@@H]1NC(=O)[C@@H]2C[C@H](C(=O)O)[C@H](c3cccc(OCCO)c3)N2C1=O`: 1.02 (inactive).
As to `CCCCCCCCCCC(O)C1C=CC2C(=O)N(c3ccccc3)C(=O)C2N1Nc1ccccc1F` (stereo not given), the composite z-score was 1.69 (inactive).
The same measure for `C=CCOC(=O)[C@H]1[C@@H]2C(=O)O[C@@H](c3ccccc3)[C@@H](c3ccccc3)N2[C@@H](c2ccc(OCCOC(=O)[C@H]3C[C@H]4C(=O)N[C@@H](CCCCNC(C)=O)C(=O)N4[C@H]3c3cccc(OCCO)c3)cc2)[C@]12C(=O)Nc1ccc(I)cc12`: 0.996 (inactive); for `Cc1ccc(F)cc1S(=O)(=O)N[C@@H]1CCN(Cc2cccc3[nH]ccc23)C1`: -0.605 (inactive); for `CC(C)C(=C=CC[C@@H](O)c1cccc(OCCO)c1)C[C@@H](O)c1ccccn1`: -0.0008 (inactive).
The value for `[N-]=[N+]=NCc1ccccc1[C@H]1OC(c2ccc(OCCCO)cc2)=N[C@@]1(Cc1ccccc1)C(=O)NCCN1CCOCC1` was 0.0723 (inactive); that for `C=CC[C@H](OC(=O)Nc1ccc(SC)cc1)c1ccc(OCCO)cc1` was 1.07 (inactive).
The value for `CN(C)C(=O)[C@@]1(Cc2ccccc2)COC(c2ccc(OCCCO)cc2)=N1` was 0.205 (inactive).
For `NC(=O)[C@H]1[C@@H]2C(=O)O[C@@H](c3ccccc3)[C@@H](c3ccccc3)N2[C@@H](c2ccc(O)cc2)[C@]12C(=O)Nc1ccc(C#CC3=CCCCC3)cc12`, the composite z-score was 0.875 (inactive).
